Here are results for 67 compounds from ChEMBL document CHEMBL4513216, “Probing the Open Global Health Chemical Diversity Library for Multistage-Active Starting Points for Next-Generation Antimalarials” (ACS Infect Dis, 2020).

The campaign covered roughly 68,000 compounds. About 2,700 (4%) showed an effect of 50% or more. The full list was thinned out, with strong results kept by preference.

The subject of the assay is Plasmodium berghei. Nature of the assay: Screen against P. berghei liver stage (PbLuc), transformed with Luciferase, at 2uM. Conditions: tested at 2 uM. The format is functional, HepG2.
`Cc1nnc(CN(Cc2ccc3c(c2)OCO3)C2CCC(C)CC2)o1` (configuration not stated): the INHIBITION is -37.84%.

For the compound `c1ccc(COC[C@]23COC[C@H]2CN(c2ncccn2)C3)nc1`, the INHIBITION is listed as -19.09%.

In the case of `Nc1nnc(SCc2cc(=O)n3c4c(sc3n2)CCCC4)[nH]1`, the INHIBITION was -0.04%.

For the compound `c1ccc(-c2noc(C3CCN(CCCn4cncn4)CC3)n2)cc1`, the INHIBITION was found to be 57.75%.

Regarding `CN(C)c1ncccc1NC(=O)COC1CCCC1`, the INHIBITION is given as 35.13%.

For `Cn1ncc2c1C(COCC1CC1)CN(S(C)(=O)=O)C2` (configuration not stated), the INHIBITION worked out at 51.72%.

On to `CC(C)N(CCNC(=O)N1CCCC(N(C)C)C1)C1CC1` (configuration not stated), for which the INHIBITION turned out to be 73.01%.

`COc1ccc2c(C)c(C(=O)NCC3CN(S(C)(=O)=O)CCO3)oc2c1` (configuration not stated): the INHIBITION was 60.71%.

Consider `CC(=O)NCCCSC1CCCN(c2ccccc2Cl)C1=O` (configuration not stated), for which the INHIBITION is on record as -1.89%.

Turning to `CC(C)c1nc(C2CCCN2Cc2nnc(C3CCC3)o2)no1` (configuration not stated), the INHIBITION is 53.33%.

Regarding `CC(C)c1nc2c(n1C)CCN(CC(=O)Nc1nccs1)C2`, the INHIBITION worked out at -15.91%.

As for `Cc1nc(C)n(CC2CCCN(Cc3nc(C4CC4)no3)C2)n1` (configuration not stated), the INHIBITION is reported as -38.96%.

Take `Clc1ccc(-c2ccc(C3CNCCO3)nc2)cc1` (configuration not stated): the INHIBITION was 39.65%.

With `CCN(CC)C(=O)c1cc(Br)cc(S(=O)(=O)N2CCOCC2)c1F`, the INHIBITION was determined as 0.48%.

As for `CCn1cc(NC(=O)C2CCN(CC(=O)NC(C)(C)CC)CC2)cn1`, the INHIBITION worked out at 7.13%.

Take `Cc1nc(C)n(CC2CCCCN2CC(=O)Nc2ccncc2)n1` (configuration not stated): the INHIBITION is reported as 51.21%.

As to `Cc1nn(C)c(C)c1C1SCC(=O)Nc2c1c(O)nn2C(C)C` (configuration not stated), the INHIBITION is recorded as 4.89%.

With `CN(C)C(=O)Cc1ccc(NC(=O)c2cn(C)nn2)cc1`, the INHIBITION stood at 29.87%.

Take `Cc1cc(CN2CCN(C(=O)NCc3ccc(C)s3)CC2)on1`: the INHIBITION was determined as 6.63%.

Take `CC(C)CNC(=O)CN1C=Nc2ccccc2S1(=O)=O`: the INHIBITION is 21.89%.

Take `COc1cc(Cl)ccc1C(=O)NCc1n[nH]c(C)n1`: the INHIBITION stood at 29.39%.

Consider `CN1CCCC(N2CCN(c3cc(C(F)(F)F)ccn3)CC2)C1` (configuration not stated), for which the INHIBITION was -3.43%.

With `CCCN1CCC(c2nc3ccc(C)cn3n2)CC1`, the INHIBITION is given as 20.01%.

As for `CCC[C@H]1CN(C(=O)CCn2ccccc2=O)C[C@@H]1NS(C)(=O)=O`, the INHIBITION is on record as 25.9%.

As for `CC1CCC(O)(CN2CCN(CCNC(=O)C3CCC3)CC2)CC1` (configuration not stated), the INHIBITION was -81.41%.

For `Cc1cccc(CN2C(=O)C[C@H]3[C@@H]2CCN3Cc2cccs2)n1`, the INHIBITION stood at 63.06%.

With `CC(=O)N(C)c1nc(CN2CCCC2Cn2nc(C)cc2C)cs1` (configuration not stated), the INHIBITION was -43.47%.

Turning to `COc1cccc(C(=O)C2CCCN(c3cc(C#N)ccn3)C2)c1` (configuration not stated), the INHIBITION is -45.86%.

As for `CCOc1ccc(CNC(=O)c2cnc(OC)nc2)cc1`, the INHIBITION is 58.98%.

For `CC(O)C1CCN(C(=O)Nc2nc(-c3ccccc3)ns2)CC1` (configuration not stated), the INHIBITION is reported as -65.84%.

For `COC1CCN(c2ccc(NC(=O)C3CC3)cc2C(F)(F)F)CC1`, the INHIBITION is reported as -1.71%.

Regarding `Cc1cccc(C2CCCN2C(=O)CN(C)S(C)(=O)=O)c1C` (configuration not stated), the INHIBITION is on record as -73.81%.

For `COc1c(CNCc2ccc(N3CCCC3)nc2)c(C(C)C)nn1C`, the INHIBITION came to 20.57%.

`O=C(c1cnccn1)N1CCOCC2(CCN(C3CCOCC3)C2)C1` (configuration not stated): the INHIBITION is 26.14%.

As to `Cc1ccoc1C(=O)N1CC[C@H]2C[C@H](c3nnc(C4CC4)o3)O[C@@H]2C1`, the INHIBITION was found to be -11.79%.

As to `Cc1oc(-c2nc(C#N)c(NC(C)(C)C)o2)cc1S(=O)(=O)N1CCCC1`, the INHIBITION was 58.42%.

For the compound `Cn1ncc2c1C(COCC1CC1)CN(Cc1nccs1)C2` (configuration not stated), the INHIBITION was -44.9%.

As to `CCN(CC)C[C@H]1CN2CC[C@H]1C[C@@H]2CNC(=O)c1ccco1`, the INHIBITION is 31.07%.

For `COC(=O)c1ncccc1N1CCCCC1`, the INHIBITION is reported as -18.04%.

In the case of `Fc1ccc(N2CCCN(c3ccc(Cn4ccnc4)cn3)CC2)cc1`, the INHIBITION is 54.49%.

As to `Cc1ccc2nc(C(=O)N(C)[C@@H]3CC[C@@H](N4CCCC4)[C@@H]3O)cn2c1`, the INHIBITION was -18.64%.

On to `CCc1ccc(CN2CCC3(CC2)C(=O)N(C)CCN3CC)cc1`, for which the INHIBITION turned out to be 47.42%.

Take `O=S1(=O)C[C@@H]2[C@H](C1)N(Cc1ccc3ccccc3c1)CCN2CC1CC1`: the INHIBITION is 20.91%.

Consider `CNc1nc(CNC(=O)Nc2cccc(F)c2)cs1`, for which the INHIBITION was -88.54%.

As to `CC(=O)N1CCCC1c1nc(N(C)C)ncc1-c1ccccc1` (configuration not stated), the INHIBITION worked out at 7.47%.

For the compound `CC(C)c1nccn1C1CCCN(C(=O)CCc2cscn2)C1` (configuration not stated), the INHIBITION is 21.39%.

Turning to `Fc1cccc(-c2nnn3c2COC(CNc2ncccn2)C3)c1` (configuration not stated), the INHIBITION worked out at 39.47%.

As for `CN1CCC(N(C)C[C@H]2CC[C@@H](Cc3ccc4occc4c3)O2)CC1`, the INHIBITION was -10.59%.

Consider `O=C(CN1C[C@@H]2CC[C@H]1CN(Cc1ccccn1)C2)Nc1ccccc1`, for which the INHIBITION was found to be -16.18%.

As for `CC(C)c1nc(CN(C)C(=O)c2ccc(CN3CCCCC3)cc2)cs1`, the INHIBITION is 0.31%.

Take `CNC(=O)C1(c2cnccn2)CCCN1C(=O)c1ccn(C)n1` (configuration not stated): the INHIBITION is 43.89%.

Take `CCSCc1ccnc(NC(=O)C2CCCO2)c1` (configuration not stated): the INHIBITION is on record as 31.62%.

In the case of `Cc1ncsc1CCC(=O)NC1CCN(c2ccc(Cl)nn2)CC1`, the INHIBITION was found to be 2.04%.

On to `CC(C)c1nn(C)c(N(C)C)c1CNCCC(=O)NC1CCCCC1`, for which the INHIBITION came out at 39.72%.

On to `CCN(Cc1ccoc1)C(=O)C1CN(C(=O)OC(C)(C)C)C1`, for which the INHIBITION is reported as 52.03%.

For the compound `CCn1c(CN2CCCN(C(=O)OC)CC2)nc2c(F)cccc21`, the INHIBITION is 20.28%.

On to `CC(Cc1ccccc1F)NC(=O)CCC1=NC(=C2N=CN=N2)NO1` (configuration not stated), for which the INHIBITION amounted to 24.12%.

`O=C(COCC1CC1)N1CCCC(n2cncn2)C1` (configuration not stated): the INHIBITION was determined as 62.46%.

In the case of `CS(=O)(=O)CCS(=O)(=O)Cc1cc(Cl)c2c(c1)OCCCO2`, the INHIBITION was found to be 72.05%.

`O=C(c1c[nH]c(=O)cn1)N1C[C@H]2CC[C@@H](C1)N(Cc1ccccc1)C2`: the INHIBITION is reported as 24.51%.

Turning to `O=C(c1ccc(-n2cccn2)nc1)N1CCCC(n2cccn2)C1` (configuration not stated), the INHIBITION is on record as -9.61%.

For `O=C(O)C(c1ccc2c(c1)OCO2)N1CCCC1` (configuration not stated), the INHIBITION is recorded as 4.53%.

Consider `COCc1nc(C(=O)N2CCCC(n3ccnc3C)C2)cs1` (configuration not stated), for which the INHIBITION was found to be 53.69%.

Turning to `Cc1ccc(F)cc1C(=O)OCC1CCCN1C(N)=O` (configuration not stated), the INHIBITION came out at 5.48%.

On to `COCCn1cncc1-c1nc2c([nH]1)CC(C)(C)CNC2=O`, for which the INHIBITION came out at 8.54%.

Take `Cn1ccc(NC(=O)CN2C[C@@H]3CC[C@H]2CN(Cc2ccccn2)C3)n1`: the INHIBITION is 52.98%.

As to `Cc1noc(C(C)Nc2ccc3oc(C)nc3c2)n1` (configuration not stated), the INHIBITION amounted to 10.04%.
